Structures are written as SMILES. Results filed as inconclusive are left out. Values without a mark were called inactive. Active and inactive are the calls of the source. Calls come from the whole dose curve; as a rule, active = well fitted cell-killing curve with a large enough effect; inconclusive = small, poorly fitted or top-dose-only effect, or effect the other way; inactive = no such curve, though single readings can be large or run the other way.
% is set by controls: 0 for no effect and ±100 for the full control effect; potency is the fitted concentration of half-maximal effect.

The nature of the assay: qHTS of pediatric cancer cell lines to identify multiple opportunities for drug repurposing: Confirmatory screen for OHS-50 cells (AID 1347128).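 Note: compound exposure lasted 48 h at 37 degrees C; nearly all actives have a fitted effect of over 55% in size.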 As to conditions: OHS-50 osteosarcoma cells viability; series mostly up to 45.9 µM; activity change, negative = cytotoxic: at the top concentration. From the text: Drug repurposing or repositioning has been offered as a strategy for drug development in oncology programs. This approach has special potential for childhood cancers and other rare or orphan diseases, where the expected return on new drug development has been a disincentive to pharmaceuticals.
In this project we exploit the poly-pharmacology of drugs to discover new indications via phenotypic screening of a panel of 19 well-characterized cell lines derived from solid tumors seen in children and adolescents. The goal is to identify approved drugs with previously unrecognized anticancer properties that has the potential to reveal new mechanisms and biological processes involved in carcinogenesis or drug resistance. We employed a titration-based paradigm (quantitative high-throughput screening or qHTS), where all compounds were tested at multiple concentrations for their effect on cell viability. Concentration-response curves (CRCs) were derived directly from the primary screen, and both potency and efficacy values were used to identify compounds with robust bioactivity profiles. We screened the NIH Chemical Genomics Center (NCGC) Pharmaceutical Collection (NPC) and Mechanism Interrogation Plate (MIPE) small molecule collections of approved and investigational compounds against these cell lines; and measured metabolically active cells after 48 hours of compound treatment as a proxy for cell viability.
Assay Submitter: Nathalia J. Martinez, National Center for Advancing Translational Sciences, National Institutes of Health, Rockville, MD, USA; email: natalia.martinez@nih.gov
[1] Shen, M et al. Quantitative high-throughput phenotypic screening of pediatric cancer cell lines identifies multiple opportunities for drug repurposing. Oncotarget 2017 Dec 19;9(4):4758-4772. PMID 29435139.
The cells were obtained from University of North Carolina (UNC), Pediatric Preclinical Testing Program (PPT), and Coriell Institute (CI).
qHTS cell viability assay:
Cells were assayed in growth media at a density of 500-1,000 cells/well. Five microliters of cells were dispensed into 1,536-well, white, solid-bottom, TC-treated plates (Greiner Bio One) using a multidrop dispenser and incubated at 37 degrees C, 5% CO2, under a humidified atmosphere for 5 hours. Twenty-three nanoliters of compounds and controls (neutral control DMSO or positive control bortezomib at final concentration of 2.3 µM) were subsequently transferred by Kalypsys pintool. For primary screens, the MIPE collection was tested at 11-point dilutions (final concentrations range from 0.78 nM to 46 µM) and the NPC collection at 8-point dilutions (final concentrations range from 0.59 nM to 46 µM). Compounds tested in follow-up screens were assayed at 11-point dilutions. Cells were incubated for 48 hours, followed by addition of 3 µL of CellTiter-Glo (Promega). After a 15 min incubation at room temperature, samples were analyzed for luminescence intensity using a ViewLux High-throughput CCD imager equipped with clear filters.
(In general: Quantitative high-throughput screening tests each substance at several concentrations.)
In the case of `CC1Sc2c(C(=O)O)c(=O)c3cc(F)c(N4CCNCC4)cc3n21` (stereo unspecified), the “activity change, negative = cytotoxic” value was -5.81%.
`CCCCCCCCC(=O)NCc1ccc(O)c(OC)c1`: the “activity change, negative = cytotoxic” value is 1.8%.
For `COC(=O)C1=CCCN(C)C1`, the “activity change, negative = cytotoxic” value was 2.27%.
Same read-out and setting: next, `COc1ccc2c(C(=O)c3ccc(Cl)cc3)c(C)n(CC(=O)O)c2c1`: -1.57%; `CN1[C@@H]2CC[C@H]1CC(OC(=O)c1cc(Cl)cc(Cl)c1)C2` (stereo partly specified): -19.1%.
Consider `CCCCCCCCCCCC[N+](C)(C)CCOc1ccccc1`, for which the Potency was 20800 nM (active).
On the same count and under the same terms, to `CC[n+]1c(-c2ccccc2)c2cc(N)ccc2c2ccc(N)cc21` belongs 1170 nM (active).
Take `CCc1ccc(C2CCNCC2)cc1`: the “activity change, negative = cytotoxic” value was -7.13%.
Take `C[C@@H]1C[C@@H]([C@H](O)CC2CC(=O)NC(=O)C2)C(=O)[C@@H](C)C1`: the Potency was 928 nM (active).
For `Cc1ccc([N+](=O)[O-])[c]2c1[O][Hg]2`, the Potency is 2610 nM (active).
In the case of `ClC1=C(Cl)C2(Cl)C(CBr)CC1(Cl)C2(Cl)Cl` (stereo unspecified), the “activity change, negative = cytotoxic” value was 5.04%.

For the origin of these results see PubChem BioAssay (NCATS).
